According to PubChem BioAssay (NCATS):
Records with an inconclusive call do not appear. Activity calls are given as the source filed them. The call rests on the fitted dose curve; in most records, active means well fitted inhibition curve with a large enough effect; inconclusive means small, poorly fitted or top-dose-only effect; inactive means flat fitted curve, though single readings scatter.

Experiment: qHTS for Inhibitors of Plasmodium falciparum (DD2) proliferation (AID 504314);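 further: parasite DNA measured by SYBR Green fluorescence after red cell lysis; plate controls were DMSO vehicle for no effect and artemisinin wells for full effect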
Conditions: P. falciparum Dd2 in erythrocytes, SYBR Green growth, 72 h; series mostly up to 6.11 µM; activity, negative = inhibition: at the top concentration
How it was run: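 Parasite proliferation measured as SYBR Green signal from Plasmodium DNA, mature erythrocytes lacking DNA. 72 h incubation, 37C; activity scaled between vehicle and 0.29 uM artemisinin, with correction from vehicle-only plates.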

SMILES | activity, negative = inhibition | Potency
COC(=O)[C@@H]1C[C@@]23C(=NN=C(SC)C2Nc2ccccc23)N1C(C)=O (stereo partly specified) | -1.61% (inactive) | 
COC(=O)c1ccc(CN2C(=O)C3(CC(C)=C[C@@H](C)O3)c3c(Br)cccc32)cc1 (stereo partly specified) |  | inactive
CCCCC1=CC2=C(c3ccco3)C(=O)C(C)(OC(=O)c3ccc(OC)cc3)C(=O)C2=CN1Cc1ccccc1 (stereo unspecified) |  | inactive
CC(C)OC(=O)CC(NC(=O)OC(C)(C)C)c1ccccc1 (stereo unspecified) |  | inactive
COC(=O)C1(C)C=C(Nc2ccc(OC)cc2)C(=O)N1c1ccc(OC)cc1 (stereo unspecified) | -10.8% (inactive) | 
COC1=C[C@H](C(=O)NCc2ccccn2)[C@@]2(C)Cc3ccccc3[C@@H]2CC1=O | -11.1% (inactive) | 
CCC(=O)C[C@@H](NC(=O)OC)c1ccccc1 | -0.332% (inactive) | 
COC(=O)[C@H]1[C@H](CCc2ccccc2)NC(=O)N(Cc2ccccc2)[C@H]1C | -7.28% (inactive) | 
C[C@H]1[C@H](N=[N+]=[N-])[C@H](O)CCO[C@@H]1c1ccccc1 | -9.76% (inactive) | 
C=C1CN2C(=NC(c3ccccc3)C(C(=O)OC)=C2C)O1 (stereo unspecified) | 0.757% (inactive) | 
C=CCOC(=O)[C@H](O)[C@@H](O)C(=O)OCC=C | -4.89% (inactive) | 
C#CCN1C(=O)CC[C@@]23C1=NC(C(=O)OC)=C(C(=O)OC)[C@@H]2N(Cc1ccccc1)c1ccccc13 | -4.43% (inactive) | 
COC(=O)C1=C(C(=O)OC)[C@@H]2Nc3ccccc3[C@@]23C[C@@H](C(=O)OC)N(C(=O)COCc2ccccc2)C3=N1 |  | inactive
Cc1ccc([S+](=O)([O-])N[C@@H]2COC(=O)CC=C[C@H](C)COC(=O)N[C@@H](C)C(=O)CC=C[C@H]2C)cc1 | -1.01% (inactive) | 
CCN1C(=NCC(C)C)N[C@H](c2ccccc2)[C@H](C(=O)OC)[C@H]1C | -2.22% (inactive) | 
C=CCOC(=O)N[C@@H](c1ccccc1)[C@@H](C)[N+](=O)[O-] | -7.12% (inactive) | 
C=CCOC(=O)NC(c1ccc(F)c(F)c1)C(C(=O)CCl)C(=O)OC (stereo unspecified) | -1.79% (inactive) | 
CCOC(=O)C1=CN(CCC=C(C)C)C(=O)N(C(C)=O)C1c1ccccc1 (stereo unspecified) | -4.72% (inactive) | 
COC1=CC2C(=O)C(C1=O)C1c3ccccc3CC21 (stereo unspecified) | 2.16% (inactive) | 
CCOC(=O)NN=C1C[C@@H](O)[C@@H](O)[C@@H]2[C@H]3C(=O)N(Cc4ccc5c(c4)OCO5)C(=O)[C@@H]3CC[C@H]12 | 2.68% (inactive) | 
CCOC(=O)C1=C(CCl)NC(=O)N(C(C)=O)C1c1ccccc1 (stereo unspecified) | -3.62% (inactive) | 
C#CCCCON=C1C[C@@H](O)[C@H](O)[C@H]2[C@@H]3C(=O)N(C[C@@H]4CCCO4)C(=O)[C@@H]3CC[C@@H]12 | 0.131% (inactive) | 
CCN1C(=NCc2cc(OC)c(OC)c(OC)c2)NC(c2ccccc2)C(C(=O)OC)=C1C (stereo unspecified) | -2.06% (inactive) | 
CC(C)=CCCC(C)=CCON=C1C[C@@H](O)[C@@H](O)[C@@H]2[C@H]3C(=O)N(C[C@@H]4CCCO4)C(=O)[C@@H]3CC[C@@H]12 | -8.62% (inactive) | 
O=C(C=Cc1cccc([N+](=O)[O-])c1)c1ccccc1 | -10.2% (inactive) | 
CC#CCN1C(=O)N(C)C(c2ccccc2)C(C(=O)OC)=C1C (stereo unspecified) | -7.03% (inactive) | 

Experiment: qHTS for Inhibitors of Plasmodium falciparum (7G8) proliferation (AID 504316);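 further: 0% = DMSO vehicle and -100% = 0.29 µM artemisinin full kill; nearly all actives have a fitted effect of over 65% in size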
Conditions: P. falciparum 7G8 in erythrocytes, SYBR Green DNA, 72 h; series mostly up to 6.7 µM; activity change, negative = inhibition: at the top concentration
How it was run: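 Parasite growth measured as SYBR Green DNA fluorescence (ex 485, em 535 nm) after overnight lysis following 72 h culture at 37 °C, 0.3% parasitemia, 2.5% hematocrit. Values normalized against DMSO and 0.29 uM artemisinin controls, with plate-stack correction.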

SMILES | activity change, negative = inhibition | Potency
CC(=O)OC[C@H]1O[C@H](CC=NO[C@@H](C)c2cn([C@H](CO)Cc3ccccc3)nn2)C=C[C@@H]1OC(C)=O | -10.1% (inactive) | 
COc1cc2c(c(OC)c1)[C@H](C=Cc1ccccc1)[C@@H]([C@H](O)CO)OC2 | 6.45% (inactive) | 
C[C@@H]1CC[C@H]2C(=O)O[C@@H](Cc3ccccc3)CN2[C@@H]1c1ccc(Br)cc1 | 0.506% (inactive) | 
COC(=O)N[C@@H](c1cccc(F)c1)[C@@H](C)[N+](=O)[O-] | 5.55% (inactive) | 
CCN1C(=NCc2ccc(OC)cc2)NC(c2cccc(F)c2)C(C(=O)OC)=C1C (stereo unspecified) | -9.62% (inactive) | 
CCOC(=O)C1=CN(CCC=C(C)C)C(=O)NC1c1ccccc1 (stereo unspecified) | 0.581% (inactive) | 
CC(C)CON=C1C[C@@H](O)[C@@H](O)[C@@H]2[C@H]3C(=O)N(Cc4ccccc4)C(=O)[C@@H]3CC[C@@H]12 | -0.723% (inactive) | 
CC1(O)C(=O)C=C2C=C(c3ccc(C#N)cc3)OC=C2C1=O (stereo unspecified) | 1.86% (inactive) | 
COC(=O)CC=C[C@@H](C)[C@@H](C=NO[C@H](C)c1cn([C@H](CO)Cc2ccccc2)nn1)NS(=O)(=O)c1ccc(C)cc1 | -4.31% (inactive) | 
C[C@H]1Cc2c(-c3ccccc3)nc3c(c2CO1)CN(S(=O)(=O)c1ccc(Cl)c2nonc12)CC3 |  | inactive
CCN1C(=NCCCCO)N[C@@H](CCc2ccccc2)[C@H](C(=O)OC)[C@H]1C | 2.95% (inactive) | 
COC(=O)N(C=Cc1ccc(OC)cc1)CCc1ccc(OC)c(OC)c1 | -12.1% (inactive) | 
Cc1noc(C)c1S(=O)(=O)N1CCc2nc(COc3ccccc3)c3c(c2C1)CO[C@@H](C)C3 |  | inactive
C=C1C2c3ccccc3C(CC2(C)O[Si](C)(C)C)N1C(=O)OC (stereo unspecified) |  | inactive
COC(=O)[C@@H]1C[C@@]23C(=NN=C(SC)C2Nc2ccccc23)N1C(C)=O (stereo partly specified) | 3.59% (inactive) | 
COC(=O)c1ccc(CN2C(=O)C3(CC(C)=C[C@@H](C)O3)c3c(Br)cccc32)cc1 (stereo partly specified) |  | inactive
CCCCC1=CC2=C(c3ccco3)C(=O)C(C)(OC(=O)c3ccc(OC)cc3)C(=O)C2=CN1Cc1ccccc1 (stereo unspecified) |  | inactive
CC(C)OC(=O)CC(NC(=O)OC(C)(C)C)c1ccccc1 (stereo unspecified) |  | inactive
COC(=O)C1(C)C=C(Nc2ccc(OC)cc2)C(=O)N1c1ccc(OC)cc1 (stereo unspecified) | -0.177% (inactive) | 
COC1=C[C@H](C(=O)NCc2ccccn2)[C@@]2(C)Cc3ccccc3[C@@H]2CC1=O | -9.41% (inactive) | 

SMILES | activity change, negative = inhibition | Potency
CCC(=O)C[C@@H](NC(=O)OC)c1ccccc1 | 8.04% (inactive) | 
COC(=O)[C@H]1[C@H](CCc2ccccc2)NC(=O)N(Cc2ccccc2)[C@H]1C | -9.06% (inactive) | 
C[C@H]1[C@H](N=[N+]=[N-])[C@H](O)CCO[C@@H]1c1ccccc1 | 12.3% (inactive) | 
C=C1CN2C(=NC(c3ccccc3)C(C(=O)OC)=C2C)O1 (stereo unspecified) | 11.2% (inactive) | 
C=CCOC(=O)[C@H](O)[C@@H](O)C(=O)OCC=C | 11.7% (inactive) | 
C#CCN1C(=O)CC[C@@]23C1=NC(C(=O)OC)=C(C(=O)OC)[C@@H]2N(Cc1ccccc1)c1ccccc13 | 2.41% (inactive) | 
COC(=O)C1=C(C(=O)OC)[C@@H]2Nc3ccccc3[C@@]23C[C@@H](C(=O)OC)N(C(=O)COCc2ccccc2)C3=N1 | 0.602% (inactive) | 
Cc1ccc([S+](=O)([O-])N[C@@H]2COC(=O)CC=C[C@H](C)COC(=O)N[C@@H](C)C(=O)CC=C[C@H]2C)cc1 | 7.41% (inactive) | 
CCN1C(=NCC(C)C)N[C@H](c2ccccc2)[C@H](C(=O)OC)[C@H]1C | -3.04% (inactive) | 
C=CCOC(=O)N[C@@H](c1ccccc1)[C@@H](C)[N+](=O)[O-] | 6.37% (inactive) | 
C=CCOC(=O)NC(c1ccc(F)c(F)c1)C(C(=O)CCl)C(=O)OC (stereo unspecified) | 4.2% (inactive) | 
CCOC(=O)C1=CN(CCC=C(C)C)C(=O)N(C(C)=O)C1c1ccccc1 (stereo unspecified) | -12.1% (inactive) | 
COC1=CC2C(=O)C(C1=O)C1c3ccccc3CC21 (stereo unspecified) | 4.17% (inactive) | 
CCOC(=O)NN=C1C[C@@H](O)[C@@H](O)[C@@H]2[C@H]3C(=O)N(Cc4ccc5c(c4)OCO5)C(=O)[C@@H]3CC[C@H]12 | -1.47% (inactive) | 
CCOC(=O)C1=C(CCl)NC(=O)N(C(C)=O)C1c1ccccc1 (stereo unspecified) | 8.66% (inactive) | 
C#CCCCON=C1C[C@@H](O)[C@H](O)[C@H]2[C@@H]3C(=O)N(C[C@@H]4CCCO4)C(=O)[C@@H]3CC[C@@H]12 | 0.275% (inactive) | 
CCN1C(=NCc2cc(OC)c(OC)c(OC)c2)NC(c2ccccc2)C(C(=O)OC)=C1C (stereo unspecified) | 5.1% (inactive) | 
CC(C)=CCCC(C)=CCON=C1C[C@@H](O)[C@@H](O)[C@@H]2[C@H]3C(=O)N(C[C@@H]4CCCO4)C(=O)[C@@H]3CC[C@@H]12 | -9.2% (inactive) | 
O=C(C=Cc1cccc([N+](=O)[O-])c1)c1ccccc1 | -8.22% (inactive) | 
CC#CCN1C(=O)N(C)C(c2ccccc2)C(C(=O)OC)=C1C (stereo unspecified) | 9.07% (inactive) | 
